These results are taken from PubChem BioAssay.

For part of these data: Entries with a potency or affinity are not part of this list. Active and inactive are the calls of the source.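 Rule for the calls, unless noted: active = fitted half-maximal concentration within 10 nM to 100 µM, steepness 0.5 to 2, significant signal drop, low assay interference; inactive = the rest.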

The target in test [1] is Cell division control protein 42 homolog (Homo sapiens) (UniProt P60953). In words: activated mutant Cdc42 GTP-binding inhibitors, dose response, biochemical, multiplex bead flow cytometry, Bodipy-FL-GTP (AID 1333;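 active = fitted half-maximal concentration within the tested dose range, moderate curve steepness, a statistically real signal drop, and little compound fluorescence or tag-binding interference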). On the technique in general: Flow cytometry measures light scatter and fluorescence of single cells or particles in a stream.
Sequence of Cell division control protein 42 homolog (Homo sapiens) (P60953 whole entry, looked up): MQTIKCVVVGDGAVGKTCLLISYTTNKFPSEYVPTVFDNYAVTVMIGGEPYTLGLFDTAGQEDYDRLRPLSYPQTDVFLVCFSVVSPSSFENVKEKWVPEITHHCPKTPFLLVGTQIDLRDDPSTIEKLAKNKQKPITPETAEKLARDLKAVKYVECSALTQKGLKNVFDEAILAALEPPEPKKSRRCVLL
The target is the same in test [2]. Kind of test: wildtype Cdc42 GTP-binding inhibitors, dose response, biochemical, multiplex bead flow cytometry, Bodipy-FL-GTP (AID 1334;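 active = fitted half-maximal concentration within the tested range, moderate curve steepness, significant signal drop, and little compound fluorescence or bead-linkage interference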). To be noted: bead-based flow cytometry, Bodipy-FL-GTP binding to GST-Cdc42; at 100 µM (top of the series) unless noted.
For test [3], the target named is GTPase HRas (Homo sapiens) (UniProt P01112). In words: inhibitors of GTP binding to wildtype Ras, dose response, biochemical, multiplex bead flow cytometry (AID 1335). To be noted: bead-based flow cytometry, Bodipy-GTP binding to GST-Ras; at 100 µM (top of the series) unless noted.
Sequence of GTPase HRas (Homo sapiens) (P01112 whole entry, looked up): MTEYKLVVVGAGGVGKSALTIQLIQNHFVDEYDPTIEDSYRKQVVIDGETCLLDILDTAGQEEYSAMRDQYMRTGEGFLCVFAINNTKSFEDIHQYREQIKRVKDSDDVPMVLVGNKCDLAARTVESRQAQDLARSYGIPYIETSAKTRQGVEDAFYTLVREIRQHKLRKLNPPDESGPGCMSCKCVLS
For test [4], the system named is Ras-related protein Rab-7a (dog), GTP binding. Kind of test: Rab7 GTP binding inhibitors, potency, dose response, biochemical, wildtype, multiplex bead flow cytometry (AID 1336; call rule not given here).
The target of test [5] is Ras-related C3 botulinum toxin substrate 1 (Homo sapiens) (UniProt P63000). In words: wildtype Rac1 GTP binding inhibitors, dose response, biochemical, multiplex bead flow cytometry (AID 1340;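 active = dose curve with midpoint inside tested range, moderate steepness, plateau gap beyond fit error, low compound glow and bead-link interference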). As to conditions: GST-Rac1 beads, Bodipy-FL-GTP binding; at 100 µM (top of the series) unless noted.
In test [6] the target is GTPase HRas (Homo sapiens) (UniProt P01112). In words: activated Ras mutant GTP binding inhibitors, dose response, biochemical, multiplex bead flow cytometry (AID 1341;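 active = dose-response curve with midpoint inside the tested range, moderate steepness, significant amplitude and little compound fluorescence or bead-attachment interference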;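 note: GST-tagged constitutively activated Ras mutant immobilized on beads and multiplexed with other GTPases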).

For `Cc1nc2c(-c3ccc(Cl)cc3)c(C)[nH]n2c(=O)c1Cc1ccccc1`, the result in test [1], in test [4] and in test [6] was inactive. The fluorescence, percent of control (lower = inhibition) in test [2] turned out to be 34.5%. For the same molecule, the GTP binding, percent of control in test [3] was determined as 75.9%. This molecule also registered a GTP binding signal, raw median fluorescence (lower = inhibition) (MCF (arbitrary fluorescence units)) in test [5] of 158.

On to `COc1ccc(-c2nnc(CSc3nc4ccccc4c(=O)n3C)o2)cc1OC`, for which the outcome in test [1], in test [4] and in test [6] was inactive. Moreover, the fluorescence, percent of control (lower = inhibition) in test [2] worked out at 39.2%. Besides, in test [3], the GTP binding, percent of control is 87.3%. The GTP binding signal, raw median fluorescence (lower = inhibition) (MCF (arbitrary fluorescence units)) in test [5] was 320.

Take `CCC/C(O)=C1\C(=O)CC(C)(C)CC1=Nc1ccccc1OC`: the molecule was classed as inactive in test [1], in test [4] and in test [6]. Besides, the fluorescence, percent of control (lower = inhibition) in test [2] stood at 41.5%. This molecule came in with a GTP binding, percent of control in test [3] of 88.8%. The molecule further gave a GTP binding signal, raw median fluorescence (lower = inhibition) (MCF (arbitrary fluorescence units)) in test [5] of 276.

With `CCn1cc(C(=O)O)c(=O)c2cc(F)c(N/N=C/c3ccccc3)cc21`, the molecule was classed as inactive in test [1], in test [4] and in test [6]. The fluorescence, percent of control (lower = inhibition) in test [2] was determined as 45.9%. In addition, the GTP binding, percent of control in test [3] was found to be 58.9%. The molecule also came in with a GTP binding signal, raw median fluorescence (lower = inhibition) (MCF (arbitrary fluorescence units)) in test [5] of 144.

With `COc1cccc2c(SCC(=O)N/N=C/c3ccc(O)c(O)c3)cc(C)nc12`, the molecule was classed as inactive in test [1], in test [4] and in test [6]. For the same molecule, in test [2], the fluorescence, percent of control (lower = inhibition) is 27.5%. In addition, the GTP binding, percent of control in test [3] is 60.2%. In test [5], this molecule displayed a GTP binding signal, raw median fluorescence (lower = inhibition) (MCF (arbitrary fluorescence units)) of 119.

As for `Cc1cc(NCc2sc(C(=O)O)cc2C)ccc1Br`, the result in test [1], in test [4] and in test [6] was inactive. Besides, the fluorescence, percent of control (lower = inhibition) in test [2] amounted to 57.8%. In test [3], this molecule registered a GTP binding, percent of control of 81.7%. Moreover, the GTP binding signal, raw median fluorescence (lower = inhibition) (MCF (arbitrary fluorescence units)) in test [5] came out at 33.8.

Regarding `O=C(Nc1ccc2nc(-c3cccs3)[nH]c2c1)c1cccs1`, the result in test [1], in test [4] and in test [6] was inactive. In addition, in test [2], the fluorescence, percent of control (lower = inhibition) was found to be 30.4%. This molecule also showed a GTP binding, percent of control in test [3] of 68.4%. In addition, in test [5], the GTP binding signal, raw median fluorescence (lower = inhibition) (MCF (arbitrary fluorescence units)) is 184.

Regarding `O=C(O)c1cn(CCOc2ccc(Cl)cc2)c2ccccc12`, the result in test [1], in test [4] and in test [6] was inactive. The same molecule showed a fluorescence, percent of control (lower = inhibition) in test [2] of 59.9%. The same molecule yielded a GTP binding, percent of control in test [3] of 83.2%. The molecule also gave a GTP binding signal, raw median fluorescence (lower = inhibition) (MCF (arbitrary fluorescence units)) in test [5] of 36.5.

Regarding `CCOc1cc(/C=C(/C#N)c2nc3ccccc3[nH]2)ccc1OCc1ccc(C(=O)O)o1`, the molecule was called inactive in test [1], in test [4] and in test [6]. Further, the fluorescence, percent of control (lower = inhibition) in test [2] is 56.8%. The same molecule gave a GTP binding, percent of control in test [3] of 84.9%. Besides, the GTP binding signal, raw median fluorescence (lower = inhibition) (MCF (arbitrary fluorescence units)) in test [5] is 103.

As to `CC(C)c1cc(NCc2ccccn2)n2c(nc3ccccc32)c1C#N`, the outcome in test [1], in test [4] and in test [6] was inactive. In test [2], this molecule had a fluorescence, percent of control (lower = inhibition) of 34.4%. The molecule also showed a GTP binding, percent of control in test [3] of 77.4%. This molecule also returned a GTP binding signal, raw median fluorescence (lower = inhibition) (MCF (arbitrary fluorescence units)) in test [5] of 178.

Regarding `O=C(NC1CCCCC1)c1noc2c1CCCCC2`, the molecule was called inactive in test [1], in test [4] and in test [6]. The fluorescence, percent of control (lower = inhibition) in test [2] was 34.3%. This molecule also showed a GTP binding, percent of control in test [3] of 80.9%. The same molecule showed a GTP binding signal, raw median fluorescence (lower = inhibition) (MCF (arbitrary fluorescence units)) in test [5] of 252.

`CCCc1cc(NCc2ccccn2)n2c(nc3ccccc32)c1C#N`: the outcome in test [1], in test [4] and in test [6] was inactive. In test [2], this molecule registered a fluorescence, percent of control (lower = inhibition) of 30.1%. The molecule further had a GTP binding, percent of control in test [3] of 68.2%. The molecule further registered a GTP binding signal, raw median fluorescence (lower = inhibition) (MCF (arbitrary fluorescence units)) in test [5] of 167.

Turning to `Cc1cc(NS(=O)(=O)c2ccc(NC(=O)c3cc4c(=O)n5ccccc5nc4s3)cc2)nc(C)n1`, the molecule was classed as inactive in test [1], in test [4] and in test [6]. Besides, the fluorescence, percent of control (lower = inhibition) in test [2] was found to be 31.9%. In test [3], this molecule returned a GTP binding, percent of control of 77.5%. Further, the GTP binding signal, raw median fluorescence (lower = inhibition) (MCF (arbitrary fluorescence units)) in test [5] amounted to 166.

For `CCN(CC)S(=O)(=O)c1ccc2c(c1)c(=O)c(C(=O)N1CCc3ccccc3C1)cn2C`, the molecule was classed as inactive in test [1], in test [4] and in test [6]. This molecule returned a fluorescence, percent of control (lower = inhibition) in test [2] of 96.7%. The same molecule returned a GTP binding, percent of control in test [3] of 172%. Moreover, the GTP binding signal, raw median fluorescence (lower = inhibition) (MCF (arbitrary fluorescence units)) in test [5] turned out to be 225.

For the molecule `CCCCn1c(SCC(=O)c2ccccc2)nc2c1c(=O)[nH]c(=O)n2C`, the molecule was called inactive in test [1], in test [4] and in test [6]. This molecule had a fluorescence, percent of control (lower = inhibition) in test [2] of 48.7%. In test [3], this molecule yielded a GTP binding, percent of control of 61.3%. Besides, the GTP binding signal, raw median fluorescence (lower = inhibition) (MCF (arbitrary fluorescence units)) in test [5] is 197.

Take `Cc1nc2nc(SCC(=O)O)nn2c(C)c1Cc1c(F)cccc1Cl`: the molecule was called inactive in test [1], in test [4] and in test [6]. The fluorescence, percent of control (lower = inhibition) in test [2] is 28.4%. The same molecule yielded a GTP binding, percent of control in test [3] of 75.3%. For the same molecule, the GTP binding signal, raw median fluorescence (lower = inhibition) (MCF (arbitrary fluorescence units)) in test [5] stood at 221.
